Laboratory results published in paper PMC4336329 (PLoS ONE, 2015).
About 14,000 (4.5%) of roughly 310,000 compounds showed an effect of 50% or more. The effect is printed as a negative number. This excerpt belongs to a sample that is enriched for strong results.

target: human ether-à-go-go-related gene (hERG) potassium channel (human, UniProt Q12809); assay: primary screen, population patch clamp on CHO cells stably expressing hERG; higher = less effect of the substance
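Note: peak tail current of the secondary pulse compared with the same well before compound.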

Chain of human ether-à-go-go-related gene (hERG) potassium channel (Q12809 whole entry, looked up): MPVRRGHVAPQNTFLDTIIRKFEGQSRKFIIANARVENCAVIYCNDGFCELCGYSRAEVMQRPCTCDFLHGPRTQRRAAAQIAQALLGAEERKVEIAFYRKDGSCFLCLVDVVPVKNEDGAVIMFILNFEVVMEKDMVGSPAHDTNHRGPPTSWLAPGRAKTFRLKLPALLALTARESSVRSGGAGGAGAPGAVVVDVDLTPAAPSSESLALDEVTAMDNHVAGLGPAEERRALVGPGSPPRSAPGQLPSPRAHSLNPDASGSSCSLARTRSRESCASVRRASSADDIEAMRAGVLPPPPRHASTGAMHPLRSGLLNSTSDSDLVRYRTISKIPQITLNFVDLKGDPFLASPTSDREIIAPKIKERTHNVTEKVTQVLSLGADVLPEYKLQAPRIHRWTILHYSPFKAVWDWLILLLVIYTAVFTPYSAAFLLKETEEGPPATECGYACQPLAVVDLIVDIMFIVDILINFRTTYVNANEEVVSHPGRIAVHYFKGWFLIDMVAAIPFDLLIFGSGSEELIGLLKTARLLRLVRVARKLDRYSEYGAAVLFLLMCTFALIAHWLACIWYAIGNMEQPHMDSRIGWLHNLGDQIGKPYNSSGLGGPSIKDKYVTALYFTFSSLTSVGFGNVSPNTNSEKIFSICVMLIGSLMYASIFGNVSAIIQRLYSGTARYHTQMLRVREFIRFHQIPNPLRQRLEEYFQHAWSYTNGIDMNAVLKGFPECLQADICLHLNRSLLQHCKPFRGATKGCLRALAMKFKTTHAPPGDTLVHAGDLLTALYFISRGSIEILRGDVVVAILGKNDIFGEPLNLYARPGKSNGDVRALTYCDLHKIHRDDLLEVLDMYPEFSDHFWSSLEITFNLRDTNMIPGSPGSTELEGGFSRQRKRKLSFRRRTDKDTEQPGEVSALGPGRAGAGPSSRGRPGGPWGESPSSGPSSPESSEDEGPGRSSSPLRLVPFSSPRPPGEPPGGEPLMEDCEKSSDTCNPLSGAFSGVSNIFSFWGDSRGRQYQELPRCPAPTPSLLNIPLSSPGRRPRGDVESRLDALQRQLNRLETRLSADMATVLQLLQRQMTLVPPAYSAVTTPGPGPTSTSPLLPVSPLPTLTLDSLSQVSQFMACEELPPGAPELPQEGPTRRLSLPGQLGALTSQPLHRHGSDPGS

| SMILES | hERG current change (%, negative = inhibition) at 10uM [%] |
| --- | --- |
| COc1ccccc1NC(=O)Cn1cnc2sc(C(=O)Nc3cc(OC)c(OC)c(OC)c3)c(C)c2c1=O | 27.8 |
| Cc1ccc(C(c2nnnn2CC2CCCO2)N2CCN(C(=O)c3ccco3)CC2)cc1 (stereo not shown) | -4.13 |
| O=C(COC(=O)/C=C/c1cccc(F)c1)NC1CCCC1 | 4.41 |
| CC(=O)c1cccc(S(=O)(=O)N2CCC(n3nnc4cc(F)ccc43)CC2)c1 | -63.7 |
| COc1ccc(C(=O)NCCCCc2ccccc2)cc1 | -4.68 |
| COc1ccc(OC)c(/C=N/NC(=O)CSc2nnc(C)n2-c2ccccc2)c1 | -12.4 |
| COCCCn1c(=O)c2sccc2n2c(CCCC(=O)N3CCN(c4ccccn4)CC3)nnc12 | -2.18 |
| COc1ccc(C(=O)Nc2ccccc2)cc1NC(=O)c1ccc([N+](=O)[O-])cc1 | -56.8 |
| O=C(N/C(=C/c1ccc(Br)cc1)C(=O)N1CCOCC1)c1cccs1 | -5.65 |
| CC1CC(C)CN(C(=O)c2ccccc2Nc2ccc(SC(F)F)cc2)C1 (stereo not shown) | 0.904 |
| COCCN1C(=O)N[C@@H](c2ccccc2)[C@@H](C(=O)OC)[C@H]1C | 2.28 |
| CCn1c(SCc2nc(-c3ccc(Cl)cc3)no2)nnc1-c1ccco1 | -62 |
| COC(=O)c1c(NC(=O)CSc2nnc(Cn3nnc4ccccc43)n2C)sc(C)c1C | -62.7 |
| COCCCNC(=O)CCc1nc(-c2ccccc2)no1 | 9.36 |
| COc1ccc(O)c(-c2cn[nH]c2-c2cccs2)c1 | 7.6 |
| CC1CCC2C(=O)N(c3ccc(NC4CCN(Cc5ccccc5)CC4)c([N+](=O)[O-])c3)C(=O)C2C1 (stereo not shown) | -41.2 |
| CCCn1c(N)c(N(CCOC)C(=O)c2cc(C)cc(C)c2)c(=O)[nH]c1=O | 16.4 |
| N=c1c(S(=O)(=O)c2ccc(F)cc2)cc2c(=O)n3ccccc3nc2n1CC1CCCO1 (stereo not shown) | -40.8 |
| Cc1cc(C)c2nc(N3CCCC(C(=O)N4CCC(C(N)=O)CC4)C3)sc2c1 (stereo not shown) | -19.3 |
| CSc1ccccc1OCc1cc(C(=O)N2CCN(C3CCCC3)C(=O)C2)no1 | -34.8 |
| O=C(NCc1ccc2c(c1)OCO2)C(=O)NCC(c1ccco1)N1CCN(c2ccccc2)CC1 (stereo not shown) | 16 |
| O=C(COC(=O)CSc1ccc([N+](=O)[O-])cc1)NCCCc1ccccc1 | 4.5 |

| SMILES | hERG current change (%, negative = inhibition) at 10uM [%] |
| --- | --- |
| CCOc1nc(NCCN2CCOCC2)nc(Nc2ccc(C)cc2)n1 | -65.3 |
| CCN1C(c2ccc(F)cc2)=CS/C1=C(\C#N)c1nnc2n1-c1ccccc1SC2 | -58.9 |
| Cc1ccc(NCC(=O)N/N=C/c2c[nH]c3ccccc23)cc1 | 11.4 |
| CCOC(=O)c1c(C)[nH]c(C)c1S(=O)(=O)N(C)CC(=O)Nc1ccccc1OC | -60 |
| Cc1nc(N2CCN(C(=O)c3cccs3)CC2)c2c3c(sc2n1)CCCC3 | -63.8 |
| CCn1c(-c2ccccc2)c[nH]c1=S | 15.4 |
| O=C(COC(=O)C1CC(=O)N(CCc2ccccc2)C1)c1ccc[nH]1 (stereo not shown) | -41.8 |
| COC(=O)CCN1CCC(c2cc(-c3cccc(C(F)(F)F)c3)n[nH]2)CC1 | -72.2 |
| CCOc1ccc(CCNC(=O)CCC(=O)N2CCOc3ccccc32)cc1OCC | -7.82 |
| CC(CCc1ccccc1)N(C)CC(O)c1cccc([N+](=O)[O-])c1.Cl (stereo not shown) | -68.6 |
| Cc1ccc(-c2noc(-c3ccccc3C(=O)NCC3CCCO3)n2)cc1 (stereo not shown) | -18.6 |
| Cc1cc(C)cc(-n2c(C)cc(/C=C3\C(=N)N4N=C(CC(C)C)SC4=NC3=O)c2C)c1 | 5.86 |
| COc1ccc(C(=O)CC(=O)Nc2ccc([N+](=O)[O-])cc2)cc1 | -1.39 |
| CC(=O)c1ccc(N2CCN(C(=O)c3cc(-c4ccc5c(c4)OCO5)nc4ccccc34)CC2)cc1 | 2.88 |
| Cc1cc(S(=O)(=O)Nc2ccc(C(=O)NCC3(N(C)C)CCCCC3)cc2)ccc1F | -49.2 |
| NC(=O)C1CCN(C(=O)c2cc(S(=O)(=O)N3CCOCC3)c(Cl)cc2Cl)CC1 | 8.61 |
| C=CCn1c(SCc2cccc(OC)c2)nnc1-c1ccncc1 | -15.5 |
| O=C(Nc1ccc(Br)cc1Br)C1CC(=O)N(Cc2ccccc2)C1 (stereo not shown) | 10.7 |
| CC(C)CN(C(=O)c1cccc(S(=O)(=O)N2CCCCC2)c1)C1CCS(=O)(=O)C1 (stereo not shown) | 0.956 |
| CCOc1ccc(C(c2nnnn2Cc2ccccc2)N2CCN(C(=O)c3ccco3)CC2)cc1.Cl (stereo not shown) | -57 |
| Cc1cc(C)nc(NS(=O)(=O)c2ccc(NC(=O)CCN3C(=O)c4ccccc4C3=O)cc2)n1 | 3.74 |
